Experimental data reported in PubChem BioAssay (NCI).
Where “and” joins values, the source holds several entries; their conditions need not be identical. Equal values may be shown once. This is part of a sample that, as a whole, favours compounds with a hit. Of some 83,000 tested, about 20% had one in any assay.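 Single-concentration screen, 48 h exposure, 96-well plates. Endpoint: percent growth. Below 10 = active.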 Calls of active or inactive are those of the source.

Columns and labels:
Assay in all cases: NCI-60 one-dose screen, 48 h (100 = growth as untreated, 0 = no growth, -100 = all killed)
HCT-15 colon = conditions: 10 µM unless noted
HT29 colon = conditions: 10 µM unless noted
SNB-75 CNS = conditions: 10 µM unless noted
SNB-19 CNS = conditions: 10 µM unless noted
U251 CNS = conditions: 10 µM unless noted
PC-3 prostate = conditions: 10 µM unless noted
SK-MEL-5 melanoma = conditions: 10 µM unless noted
UACC-62 melanoma = test system: UACC-62 melanoma
LOX IMVI melanoma = conditions: 10 µM unless noted
SK-MEL-28 melanoma = conditions: 10 µM unless noted

O=C(c1ccc(Cl)cc1)C1C(c2ccccc2)C1[N+](=O)[O-] (stereo unspecified)
growth (HCT-15 colon): 102% (inactive)
growth (HT29 colon): 97.2% (inactive)
growth (SNB-75 CNS): 106% (inactive)
growth (SNB-19 CNS): 97.1% (inactive)
growth (U251 CNS): 89.9% (inactive)
growth (PC-3 prostate): 90.5% (inactive)
growth (SK-MEL-5 melanoma): 96.9% (inactive)
growth (UACC-62 melanoma; 10 µM unless noted): 91.1% (inactive)
growth (LOX IMVI melanoma): 95.2% (inactive)
growth (SK-MEL-28 melanoma): 111% (inactive)

CCOC(=O)NC(N)=O
growth (HCT-15 colon): 105% (inactive) and 98% (inactive)
growth (HT29 colon): 99.9% (inactive) and 106% (inactive)
growth (SNB-75 CNS): 84.3% (inactive) and 87.6% (inactive)
growth (SNB-19 CNS): 103% (inactive) and 100% (inactive)
growth (U251 CNS): 101% (inactive) and 96.4% (inactive)
growth (PC-3 prostate): 99.3% (inactive) and 92.8% (inactive)
growth (SK-MEL-5 melanoma): 101% (inactive)
growth (UACC-62 melanoma; 10 µM unless noted): 103% (inactive)
growth (LOX IMVI melanoma): 97.9% (inactive) and 94.7% (inactive)
growth (SK-MEL-28 melanoma): 112% (inactive) and 108% (inactive)

CC1CC(O)CC(C)(C)C1.CC1CC(O)CC(C)(C)C1.CC1CC(O)CC(C)(C)C1.CC1CC(O)CC(C)(C)C1.[Ti] (stereo unspecified)
growth (HCT-15 colon): 110% (inactive)
growth (HT29 colon): 97.2% (inactive)
growth (SNB-75 CNS): 113% (inactive)
growth (SNB-19 CNS): 93.4% (inactive)
growth (U251 CNS): 99.2% (inactive)
growth (PC-3 prostate): 90.4% (inactive)
growth (SK-MEL-5 melanoma): 104% (inactive)
growth (UACC-62 melanoma; 10 µM unless noted): 76.2% (inactive)
growth (LOX IMVI melanoma): 106% (inactive)
growth (SK-MEL-28 melanoma): 118% (inactive)

Nc1nc(=S)c2[nH]cnc2[nH]1
growth (HCT-15 colon): 13% (inactive) and 12.5% (inactive)
growth (HT29 colon): 9.45% (active) and 8.24% (active)
growth (SNB-75 CNS): 29.1% (inactive) and 26.5% (inactive)
growth (SNB-19 CNS): 98.2% (inactive) and 102% (inactive)
growth (U251 CNS): 47.2% (inactive) and 51% (inactive)
growth (PC-3 prostate): 33.2% (inactive) and 32.1% (inactive)
growth (SK-MEL-5 melanoma): -2% (active) and -29% (active)
growth (UACC-62 melanoma; 10 µM): -21.9% (active)
growth (UACC-62 melanoma; 250 µM): -67.7% (active) and -100% (active)
growth (LOX IMVI melanoma): 8.31% (active) and 5.43% (active)
growth (SK-MEL-28 melanoma): 29% (inactive)

CCN(CC)Cc1cc2[nH]c3c4ccc(Cl)cc4ncc3c2cc1OC
growth (HCT-15 colon): 45.9% (inactive) and 16.8% (inactive)
growth (HT29 colon): 10.2% (inactive) and 9.65% (active)
growth (SNB-75 CNS): 74.9% (inactive) and 84.7% (inactive)
growth (SNB-19 CNS): 104% (inactive) and 103% (inactive)
growth (U251 CNS): 3.79% (active) and 64.8% (inactive)
growth (PC-3 prostate): 52.4% (inactive) and 70% (inactive)
growth (SK-MEL-5 melanoma): -97.7% (active)
growth (UACC-62 melanoma; 10 µM unless noted): 35% (inactive) and 110% (inactive)
growth (LOX IMVI melanoma): -71.8% (active) and -38.7% (active)
growth (SK-MEL-28 melanoma): -90% (active) and 115% (inactive)

O=c1[nH]c(=O)c2[nH]c(=O)[nH]c2[nH]1
growth (HCT-15 colon): 99% (inactive)
growth (HT29 colon): 105% (inactive)
growth (SNB-75 CNS): 89.8% (inactive)
growth (SNB-19 CNS): 103% (inactive)
growth (U251 CNS): 101% (inactive)
growth (PC-3 prostate): 96.2% (inactive)
growth (SK-MEL-5 melanoma): 100% (inactive)
growth (UACC-62 melanoma; 10 µM unless noted): 99.8% (inactive)
growth (LOX IMVI melanoma): 102% (inactive)
growth (SK-MEL-28 melanoma): 98.9% (inactive)

CC1=CC(=O)c2cccc(NC3=NCCO3)c21
growth (HCT-15 colon): 102% (inactive)
growth (HT29 colon): 101% (inactive)
growth (SNB-75 CNS): 84.6% (inactive)
growth (SNB-19 CNS): 104% (inactive)
growth (U251 CNS): 99.5% (inactive)
growth (PC-3 prostate): 89.1% (inactive)
growth (SK-MEL-5 melanoma): 98.2% (inactive)
growth (UACC-62 melanoma; 10 µM unless noted): 87.8% (inactive)
growth (LOX IMVI melanoma): 98.4% (inactive)
growth (SK-MEL-28 melanoma): 108% (inactive)

COc1cc([C@@H]2c3cc4c(cc3[C@H](O)[C@H]3COC(=O)[C@@H]23)OCO4)cc(OC)c1OC
growth (HCT-15 colon): 29.2% (inactive) and 10.5% (inactive)
growth (HT29 colon): 2.22% (active) and -8.13% (active)
growth (SNB-75 CNS): 19.4% (inactive) and 12.9% (inactive)
growth (SNB-19 CNS): 27.3% (inactive) and 12.9% (inactive)
growth (U251 CNS): 16.4% (inactive) and 26.2% (inactive)
growth (PC-3 prostate): 26.9% (inactive) and 6.21% (active)
growth (SK-MEL-5 melanoma): -27.1% (active) and -44% (active)
growth (UACC-62 melanoma; 10 µM unless noted): 19.9% (inactive) and 68.1% (inactive)
growth (LOX IMVI melanoma): 23.3% (inactive) and 15.6% (inactive)
growth (SK-MEL-28 melanoma): 28.4% (inactive) and -24% (active)

Cc1onc(-c2c(F)cccc2Cl)c1-c1ncc(-c2ccc(Cl)cc2)o1
growth (HCT-15 colon): 29.5% (inactive) and 16.4% (inactive)
growth (HT29 colon): 23.3% (inactive) and 21.8% (inactive)
growth (SNB-75 CNS): 84% (inactive) and 62% (inactive)
growth (SNB-19 CNS): 80.7% (inactive) and 40% (inactive)
growth (U251 CNS): 41.1% (inactive)
growth (PC-3 prostate): 31% (inactive) and 34.5% (inactive)
growth (SK-MEL-5 melanoma): 25.4% (inactive) and 6.61% (active)
growth (UACC-62 melanoma; 10 µM unless noted): 29.7% (inactive) and 32.2% (inactive)
growth (LOX IMVI melanoma): 12.5% (inactive)
growth (SK-MEL-28 melanoma): 68.8% (inactive) and 50.2% (inactive)

CCn1c2ccc(N(C)C)cc2c2cc(N(C)C)ccc21
growth (HCT-15 colon): 112% (inactive)
growth (HT29 colon): 78.9% (inactive)
growth (SNB-75 CNS): 99.3% (inactive)
growth (SNB-19 CNS): 102% (inactive)
growth (U251 CNS): 93.9% (inactive)
growth (PC-3 prostate): 72.9% (inactive)
growth (SK-MEL-5 melanoma): 97.6% (inactive)
growth (UACC-62 melanoma; 10 µM unless noted): 91.9% (inactive)
growth (LOX IMVI melanoma): 96.8% (inactive)
growth (SK-MEL-28 melanoma): 98.9% (inactive)

CCOP(=O)(OCC)/C(C#N)=C/c1c(C)[nH]c2ccccc12
growth (HCT-15 colon): 108% (inactive)
growth (HT29 colon): 106% (inactive)
growth (SNB-75 CNS): 49.8% (inactive)
growth (SNB-19 CNS): 94.6% (inactive)
growth (U251 CNS): 88.9% (inactive)
growth (PC-3 prostate): 83.3% (inactive)
growth (SK-MEL-5 melanoma): 91.3% (inactive)
growth (UACC-62 melanoma; 10 µM unless noted): 82.3% (inactive)
growth (LOX IMVI melanoma): 89.7% (inactive)
growth (SK-MEL-28 melanoma): 113% (inactive)

Cc1c(Cl)cc(Cl)c(N)c1Cl
growth (HCT-15 colon): 104% (inactive)
growth (HT29 colon): 108% (inactive)
growth (SNB-75 CNS): 91.2% (inactive)
growth (SNB-19 CNS): 109% (inactive)
growth (U251 CNS): 99.4% (inactive)
growth (PC-3 prostate): 92.2% (inactive)
growth (SK-MEL-5 melanoma): 106% (inactive)
growth (UACC-62 melanoma; 10 µM unless noted): 105% (inactive)
growth (LOX IMVI melanoma): 99% (inactive)
growth (SK-MEL-28 melanoma): 110% (inactive)

COc1cc(Cl)ccc1C
growth (HCT-15 colon): 14.3% (inactive)
growth (HT29 colon): 27.1% (inactive)
growth (SNB-75 CNS): 110% (inactive)
growth (SNB-19 CNS): 79% (inactive)
growth (U251 CNS): 78% (inactive)
growth (PC-3 prostate): 74.1% (inactive)
growth (SK-MEL-5 melanoma): 96.3% (inactive)
growth (UACC-62 melanoma; 10 µM unless noted): 66.4% (inactive)
growth (LOX IMVI melanoma): 77.1% (inactive)
growth (SK-MEL-28 melanoma): 112% (inactive)

N#Cc1ccc(/C=C/C(=O)c2ccccc2)cc1
growth (HCT-15 colon): 49.6% (inactive) and 82.3% (inactive)
growth (HT29 colon): 12% (inactive) and 70.5% (inactive)
growth (SNB-75 CNS): 87.3% (inactive)
growth (SNB-19 CNS): 89.9% (inactive)
growth (U251 CNS): 33.2% (inactive) and 62.5% (inactive)
growth (PC-3 prostate): 52.2% (inactive)
growth (SK-MEL-5 melanoma): 90.9% (inactive) and 102% (inactive)
growth (UACC-62 melanoma; 10 µM unless noted): 91.3% (inactive) and 89.9% (inactive)
growth (LOX IMVI melanoma): 28% (inactive) and 82% (inactive)
growth (SK-MEL-28 melanoma): 124% (inactive) and 93.1% (inactive)

O=C1Cc2ccccc2C(=O)N1
growth (HCT-15 colon): 99.2% (inactive)
growth (HT29 colon): 88.9% (inactive)
growth (SNB-75 CNS): 96.1% (inactive)
growth (SNB-19 CNS): 106% (inactive)
growth (U251 CNS): 86.1% (inactive)
growth (PC-3 prostate): 95.2% (inactive)
growth (SK-MEL-5 melanoma): 106% (inactive)
growth (UACC-62 melanoma; 10 µM unless noted): 92.2% (inactive)
growth (LOX IMVI melanoma): 42.1% (inactive)
growth (SK-MEL-28 melanoma): 106% (inactive)

CCN(CC)C(=S)SCCO
growth (HCT-15 colon): 107% (inactive)
growth (HT29 colon): 99.8% (inactive)
growth (SNB-75 CNS): 89.4% (inactive)
growth (SNB-19 CNS): 104% (inactive)
growth (U251 CNS): 98.2% (inactive)
growth (PC-3 prostate): 103% (inactive)
growth (SK-MEL-5 melanoma): 99.7% (inactive)
growth (UACC-62 melanoma; 10 µM unless noted): 107% (inactive)
growth (LOX IMVI melanoma): 97% (inactive)
growth (SK-MEL-28 melanoma): 112% (inactive)

COc1ccc(COC=O)cc1
growth (HCT-15 colon): 107% (inactive)
growth (HT29 colon): 104% (inactive)
growth (SNB-75 CNS): 102% (inactive)
growth (SNB-19 CNS): 114% (inactive)
growth (U251 CNS): 100% (inactive)
growth (PC-3 prostate): 99.9% (inactive)
growth (SK-MEL-5 melanoma): 104% (inactive)
growth (UACC-62 melanoma; 10 µM unless noted): 104% (inactive)
growth (LOX IMVI melanoma): 100% (inactive)
growth (SK-MEL-28 melanoma): 111% (inactive)

C(=N\OCCc1ccccc1)/c1ccccn1
growth (HCT-15 colon): 95% (inactive) and 104% (inactive)
growth (HT29 colon): 112% (inactive) and 97.7% (inactive)
growth (SNB-75 CNS): 117% (inactive) and 86.2% (inactive)
growth (SNB-19 CNS): 108% (inactive) and 103% (inactive)
growth (U251 CNS): 103% (inactive) and 92.2% (inactive)
growth (PC-3 prostate): 112% (inactive) and 104% (inactive)
growth (SK-MEL-5 melanoma): 113% (inactive) and 111% (inactive)
growth (UACC-62 melanoma; 10 µM unless noted): 110% (inactive) and 107% (inactive)
growth (LOX IMVI melanoma): 122% (inactive) and 101% (inactive)
growth (SK-MEL-28 melanoma): 114% (inactive) and 112% (inactive)

COCCCNC1=C(C#N)C(=O)NC(c2cccs2)S1 (stereo unspecified)
growth (HCT-15 colon): 98.2% (inactive)
growth (HT29 colon): 99.9% (inactive)
growth (SNB-75 CNS): 83.2% (inactive)
growth (SNB-19 CNS): 94.4% (inactive)
growth (U251 CNS): 100% (inactive)
growth (PC-3 prostate): 100% (inactive)
growth (SK-MEL-5 melanoma): 95.3% (inactive)
growth (UACC-62 melanoma; 10 µM unless noted): 91.7% (inactive)
growth (LOX IMVI melanoma): 105% (inactive)
growth (SK-MEL-28 melanoma): 113% (inactive)
